Data on 8 molecules can be found in PubChem BioAssay.

For assay [1], the system named is XIP peptide (Xip251-270) binding. The assay is described as follows: XIP fragment 251-270 binding compounds – biochemical, small-molecule microarray, fluorescence 635/667 nm, 0.1 µg/mL protein, primary screen (AID 1182). The note with it: fluorescent protein binding, 635 nm, higher = more signal, called active from +8 up or from −8 down.
Assay [2] relates to XIP peptide (Xip251-270). The assay is described as follows: compounds binding XIP fragment 251-270 – biochemical, small-molecule microarray, fluorescence 635/667 nm, 0.5 µg/mL protein, primary screen (AID 1183). The note with it: fluorescence 635 nm, higher = more signal.
Assay [3] is described as follows: blood-stage malaria parasite viability loss – strain 3D7, DAPI fluorescence, 100 nL, primary screen (AID 1184).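 Further: parasites grown inside human red blood cells in medium with human serum.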 Particulars: P. falciparum 3D7 growth, 3 d, higher = more signal.
Assay [4] has as its target Homeobox protein Hox-A13 (Mus musculus) (UniProt Q62424). The experiment in a line: disruptors of Hoxa13 oligonucleotide interaction – biochemical, fluorescence polarization, labeled oligonucleotide, primary screen (AID 1185). Particulars: Hoxa13:DNA binding, 15 min, higher = more signal, called active from +8 up or from −8 down. Background: Polarisation of emitted light reports the rotation of a fluorescent probe.

Assay [5] can be described thus: blockers of DNA damage checkpoint Chk1 activation – imaging, HeLa, hydroxyurea, phospho-Chk1 antibody, percent positive cells, primary screen (AID 1186). The note with it: hydroxyurea-induced phospho-Chk1 immunofluorescence imaging, higher = more signal.
Assay [6] in a line: blockers of DNA damage checkpoint Chk1 activation – imaging, HeLa, hydroxyurea, phospho-Chk1 nuclear intensity, primary screen (AID 1187). The note with it: hydroxyurea-induced phospho-Chk1 immunofluorescence imaging, higher = more signal.

Active and inactive are the calls of the source. Unless noted, how the calls were made is not given here.

Homeobox protein Hox-A13 (Mus musculus), sequence (Q62424 whole entry, looked up): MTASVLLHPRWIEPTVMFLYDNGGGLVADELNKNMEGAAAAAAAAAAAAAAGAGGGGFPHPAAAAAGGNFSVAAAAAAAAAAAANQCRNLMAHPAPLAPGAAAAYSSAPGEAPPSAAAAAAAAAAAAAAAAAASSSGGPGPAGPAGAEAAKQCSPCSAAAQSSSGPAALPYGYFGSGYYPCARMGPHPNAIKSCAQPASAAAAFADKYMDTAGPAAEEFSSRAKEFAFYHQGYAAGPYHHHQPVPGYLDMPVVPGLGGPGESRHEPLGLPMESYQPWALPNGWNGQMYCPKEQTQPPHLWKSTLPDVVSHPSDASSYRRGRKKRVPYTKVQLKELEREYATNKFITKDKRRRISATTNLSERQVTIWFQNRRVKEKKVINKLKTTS

Regarding `O=C1OCCC/C=C\[C@H]2OC34C=CCN(Cc5ccccc5)C(=O)[C@H]3N(CCO)C(=O)[C@@H]4C12` (stereo partly drawn), the composite z-score in assay [1] is 1.68 (inactive); in assay [2] it was -0.0058. Also, the z-score is 0.499 in assay [3], -5.69 (inactive) in assay [4], -0.909 (inactive) in assay [5] and -0.375 (inactive) in assay [6].

Take `[N-]=[N+]=NCc1ccccc1C[C@@]1(C(=O)NCCN2CCOCC2)N=C(c2ccc(OCCCO)cc2)O[C@@H]1c1ccccc1`: the results for the composite z-score in assay [1] and in assay [2] were 0.682 (inactive) and 0.629, respectively. Also, the z-score in assay [3] was -2.11; in assay [4], -4.43 (inactive); in assay [5], 0.174 (inactive); in assay [6] it was 0.47 (inactive).

Consider `COc1ccc(C(=O)Nc2ccc(CN3C(=O)[C@@]4(O[C@@H](CC(=O)N(CCO)Cc5ccccc5)[C@H]([Si](C)(C)c5ccc(OC)cc5)[C@H]4C)c4ccccc43)cc2)cc1`, for which the composite z-score in assay [1] is 1.96 (inactive); in assay [2], 0.622. The z-score was -0.992 in assay [3], -1.31 (inactive) in assay [4], -0.543 (inactive) in assay [5] and -0.262 (inactive) in assay [6].

`O=C(c1ccccc1)N1Cc2ccccc2C[C@@]2(N=C(c3ccc(OCCCO)cc3)O[C@H]2c2ccccc2)C1=O`: the composite z-score in assay [1] is 0.742 (inactive); in assay [2] it was 0.814. The z-score in assay [3] is -1.92; in assay [4], -2.43 (inactive); in assay [5], -0.0769 (inactive); in assay [6], 0.098 (inactive).

For the molecule `[N-]=[N+]=NCc1ccccc1C[C@]1(C(=O)N2CCCCC2)COC(c2ccc(OCCCO)cc2)=N1`, the composite z-score was -0.061 (inactive) in assay [1] and 0.652 in assay [2]. The z-score was -2.29 in assay [3], -6.04 (inactive) in assay [4], -0.749 (inactive) in assay [5] and -0.928 (inactive) in assay [6].

On to `COC(=O)[C@]1(Cc2ccccc2N=[N+]=[N-])N=C(c2ccc(OCCCO)cc2)O[C@@H]1c1ccccc1CN=[N+]=[N-]`, for which the composite z-score in assay [1] was 0.11 (inactive); in assay [2], 0.729. For the same molecule, the z-score was -1.96 in assay [3], -1.15 (inactive) in assay [4], -0.446 (inactive) in assay [5] and -0.437 (inactive) in assay [6].

Consider `O=C1c2ccccc2[C@](Cc2ccccc2I)(C(=O)NCCN2CCOCC2)[C@H](c2ccc(CO)cc2)N1Cc1ccccc1C(F)(F)F`, for which the composite z-score is 0.0302 (inactive) in assay [1] and 0.627 in assay [2]. The z-score in assay [3] is -1.29; in assay [4] it was -4.81 (inactive); in assay [5], -0.0107 (inactive); in assay [6] it was -0.105 (inactive).

With `CC[C@H]1C2=C3C(CC[C@H]4C(OCc5ccc(F)cc5C(F)(F)F)OC[C@](C)([C@@H]34)N(C(=O)OC(C)(C)C)C2)C(COC(C)=O)C1COC(C)=O` (stereo partly drawn), the composite z-score is 0.28 (inactive) in assay [1] and 0.633 in assay [2]. Also, the z-score was -1.24 in assay [3], -3.07 (inactive) in assay [4], 0.127 (inactive) in assay [5] and 0.294 (inactive) in assay [6].
